Bioassay records deposited in PubChem BioAssay by several laboratories.
FBA Mtb inh: Mtb FBA enzyme inhibitors, primary screen, biochemical, fluorescence, strain H37Rv. Fructose-bisphosphate aldolase (Mycobacterium tuberculosis (strain ATCC 25618 / H37Rv)), …. purified M. tuberculosis FBA, fluorescence read-out. inhibition, % at 1 µM. 2.3% of 360,000 active. AID 588726, 2011; in the data active = inhibition above about 27%;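 also: 0% = vehicle and 100% = reference inhibitor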
Target sequence (P9WQA3 whole entry, looked up): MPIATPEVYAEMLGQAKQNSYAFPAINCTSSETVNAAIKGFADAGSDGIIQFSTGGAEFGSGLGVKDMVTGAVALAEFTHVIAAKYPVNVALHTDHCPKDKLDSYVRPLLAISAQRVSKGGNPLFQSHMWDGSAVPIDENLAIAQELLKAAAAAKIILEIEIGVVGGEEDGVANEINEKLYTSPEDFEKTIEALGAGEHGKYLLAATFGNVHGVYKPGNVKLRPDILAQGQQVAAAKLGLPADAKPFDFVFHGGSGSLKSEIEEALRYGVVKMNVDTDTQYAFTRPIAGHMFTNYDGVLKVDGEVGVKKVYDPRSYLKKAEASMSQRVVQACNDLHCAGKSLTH
DUSP3 inh: VHR1 phosphatase inhibitors, primary screen, biochemical, absorbance, uHTS; Dual specificity protein phosphatase 3 (Homo sapiens), P51452; recombinant VHR phosphatase, pNPP absorbance; inhibition, % at 13.3 µM; 0.52% of 290,000 active; AID 1654, 2009; in the data active = inhibition above about 50%
Target sequence (P51452 whole entry, looked up): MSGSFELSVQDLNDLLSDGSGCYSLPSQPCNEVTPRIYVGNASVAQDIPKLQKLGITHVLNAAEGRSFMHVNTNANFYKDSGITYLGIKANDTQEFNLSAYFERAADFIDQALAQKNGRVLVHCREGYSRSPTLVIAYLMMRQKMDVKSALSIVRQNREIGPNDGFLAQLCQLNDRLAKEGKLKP
Mtb hypoxia rep: PubChem AID 1159583. 0.1% of 300,000 active. M. tuberculosis hypoxia-regulated fluorescent reporter, fluorescence. fluorescence inhibition, % (no concentration beside the values); in the data active = fluorescence inhibition mostly above about 23%, no sharp cut-off; inactive = mostly below about 17%
GDH-TPI inh: GDH-TPI coupling enzyme inhibitors, primary screen, artefact control for M. tuberculosis FBA inhibitor project, biochemical, absorbance, full deck; inhibition, % at 4.8 µM; GDH-TPI coupled enzyme counterscreen, NADH absorbance; AID 588335, 2011; 1.2% of 360,000 active; in the data active = inhibition above about 30%;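 also: 0% = DMSO wells and 100% = wells lacking the enzyme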
Mtb betalactam: beta-lactam sensitization of Mtb H37Rv, H37Rv; M. tuberculosis H37Rv growth with meropenem, percent inhibition; 0.27% of 330,000 active; inhibition, % at 25 µM; call rule not given here;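 also: growth measured after seven days incubation then overnight dye step; 0% = bacteria only wells and 100% = bacteria with antibiotic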
* marks the source's active call; other numbers are inactive results. This is a sample that favours compounds with a hit; in the whole collection about 3.6% have one here.

Screening C=CCN(c1ccccc1)S(=O)(=O)c1cccc(C(=O)Oc2ccc3c(C)cc(=O)oc3c2)c1 returned FBA Mtb inh active, DUSP3 inh -10, Mtb hypoxia rep -11, GDH-TPI inh -4 and Mtb betalactam 69.
CCc1cc2c(CN3CCN(C)CC3)cc(=O)oc2cc1O was read as FBA Mtb inh active, DUSP3 inh 31, Mtb hypoxia rep 11, GDH-TPI inh 11 and Mtb betalactam 5.
Screening O=C1NC(=O)C(=Cc2ccccc2Oc2ccc(Cl)cc2)S1 returned Mtb hypoxia rep 0.
For CCCCn1c(=NC(=O)c2ccco2)c(C(=O)OCC)cc2c(=O)n3cccc(C)c3nc21 the results were FBA Mtb inh 173*, DUSP3 inh 18, Mtb hypoxia rep -6, GDH-TPI inh 6 and Mtb betalactam -4.
COC(=O)C1=C(C(=O)OC)C2N(C)c3ccccc3[C@@]23CC(C(=O)OC)N(C(=O)c2ccco2)C3=N1 (some centres not stated) was read as Mtb hypoxia rep 17.
For Cc1ccc(-c2cc(C(=O)NN=Cc3ccco3)[nH]n2)cc1 the results were Mtb hypoxia rep 24.
`CN(CCc1cnn(C)c1)Cc1cn(C)nc1-c1ccc2c(c1)OCCO2` gave FBA Mtb inh 2, DUSP3 inh 52*, Mtb hypoxia rep -1, GDH-TPI inh -1 and Mtb betalactam 4.
For CCOC(=O)C1C2COc3ccc(OC)cc3C2N2C(=O)c3ccc(Cl)cc3NC(=O)[C@@]12C (some centres not stated) the results were Mtb hypoxia rep 2.
COc1ccccc1-n1c(N)c(C(N)=O)sc1=S was read as FBA Mtb inh -2, DUSP3 inh 52*, Mtb hypoxia rep 1, GDH-TPI inh 17 and Mtb betalactam -6.
N=c1c(C(=O)NC2CCCC2)cc2c(=O)n3ccccc3nc2n1CC1CCCO1 (configuration not stated) was read as FBA Mtb inh active, DUSP3 inh -9, Mtb hypoxia rep 2, GDH-TPI inh 10 and Mtb betalactam 4.
`CCCCC(C)Sc1nc2c([nH]1)c(=S)n(C)c(=O)n2C` (configuration not stated) gave FBA Mtb inh -3 and GDH-TPI inh 31*.
`Clc1ccc2nc(N3CCNCC3)nc(-c3ccccc3)c2c1` gave FBA Mtb inh 13, DUSP3 inh 52*, Mtb hypoxia rep -43, GDH-TPI inh 6 and Mtb betalactam -9.
For Cc1cc(C)cc(N(C(=O)c2csnn2)C(C(=O)NC2CCCC2)c2cccnc2)c1 (configuration not stated) the results were FBA Mtb inh -1, DUSP3 inh 30, Mtb hypoxia rep 2, GDH-TPI inh -10 and Mtb betalactam -9.
CC(C)COc1ccc(CSCCNC(=S)Nc2ccccc2)cc1 was read as FBA Mtb inh 74*, DUSP3 inh 13, GDH-TPI inh -8 and Mtb betalactam 67.
Screening O=C(NN=Cc1cccnc1)c1cc(-c2ccccc2Cl)nc2ccccc12 returned Mtb hypoxia rep 0.
N#Cc1c(-c2cccc(Br)c2)cc(-c2cccnc2)nc1N was read as FBA Mtb inh 131*, DUSP3 inh 12, Mtb hypoxia rep 8, GDH-TPI inh 16 and Mtb betalactam 5.
Screening O=C1/C(=C/c2cccnc2)Oc2cc(OS(=O)(=O)c3ccc(Cl)cc3)ccc21 returned FBA Mtb inh 1, DUSP3 inh -32, Mtb hypoxia rep -4, GDH-TPI inh 3 and Mtb betalactam 45.
Screening Cc1ccc(C)c(NC(=O)Cn2c(=O)n(-c3ccc(CC(=O)NCC4CCCO4)cc3)c(=O)c3ccccc32)c1 (configuration not stated) returned DUSP3 inh -3, Mtb hypoxia rep 5 and Mtb betalactam 5.
Cc1ccc2c(c1)C1CC(C)(O2)N(c2cccc(C(=O)N3CCN(c4ccccn4)CC3)c2)C(=O)N1 (configuration not stated) was read as FBA Mtb inh 8, DUSP3 inh 56*, Mtb hypoxia rep -4, GDH-TPI inh 2 and Mtb betalactam 8.
COc1ccc2c3c([nH]c2c1)C(C)=NCC3 was read as FBA Mtb inh 19, DUSP3 inh 16, Mtb hypoxia rep 9, GDH-TPI inh 22 and Mtb betalactam 1.
Screening NS(=O)(=O)c1ccc2nc(NC(=O)c3ccc(Br)o3)sc2c1 returned FBA Mtb inh 10, DUSP3 inh -21, Mtb hypoxia rep 7, GDH-TPI inh 24 and Mtb betalactam 6.
Screening CCCCc1cc(=O)oc2cc(OC(C)C(=O)NCc3ccccn3)c(Cl)cc12 (configuration not stated) returned FBA Mtb inh 2, DUSP3 inh -27, Mtb hypoxia rep 6, GDH-TPI inh -1 and Mtb betalactam 81.
Screening O=C(NCc1ccccc1)C1CCN(S(=O)(=O)c2ccc(N3CCCC3=O)cc2)CC1 returned FBA Mtb inh 6, DUSP3 inh 52*, Mtb hypoxia rep -10, GDH-TPI inh 6 and Mtb betalactam -2.
For COc1cc(OC)c(/C=N/NC(N)=S)cc1Br the results were FBA Mtb inh -1, DUSP3 inh 2, GDH-TPI inh 35* and Mtb betalactam 42.
`O=C(O)CCc1nn2c3ccccc3n(CC(=O)O)c2nc1=O` gave FBA Mtb inh 24, DUSP3 inh 11, Mtb hypoxia rep -3, GDH-TPI inh 19 and Mtb betalactam 7.
For CC1CN(C(C)CO)C(=O)c2cccc(NS(=O)(=O)c3cccs3)c2OC1CN(C)C(=O)Nc1ccc(C(F)(F)F)cc1 (configuration not stated) the results were Mtb hypoxia rep 2.
CC(=O)Nc1c(C#N)c(-c2ccccc2)c(C#N)c(=O)n1-c1ccc(C)cc1 was read as FBA Mtb inh 1 and GDH-TPI inh 33*.
Screening COc1cc(C(C#N)N2CCCCC2)ccc1O (configuration not stated) returned FBA Mtb inh -2, DUSP3 inh 21, GDH-TPI inh 34* and Mtb betalactam -8.
CN(C)CCCN1C(=O)c2cccc3cccc(c23)C1=O was read as FBA Mtb inh 34*, DUSP3 inh 44, Mtb hypoxia rep 7, GDH-TPI inh 29 and Mtb betalactam -5.
For COc1cc(/C=N/Nc2ccc(C(=O)O)cc2)cc(OC)c1OC the results were FBA Mtb inh -1, DUSP3 inh 17, GDH-TPI inh 41* and Mtb betalactam 1.
CCOC(=O)C1C2COc3cc(OC)ccc3C2N2C(=O)N(c3ccc(OC)cc3)C(=O)[C@]12C (some centres not stated) was read as Mtb hypoxia rep 3.
`C(/C=C/c1ccccc1)=NNc1nncc(-c2ccccc2)n1` gave Mtb hypoxia rep 6.
For CCOC(=O)/C(=C/c1ccc(OC(=O)c2ccncc2)cc1)C(C)=O the results were FBA Mtb inh -2, DUSP3 inh 14, Mtb hypoxia rep -14, GDH-TPI inh 7 and Mtb betalactam 2.
O=C(O)CCn1c(-c2ccccn2)nc2ccccc21 was read as FBA Mtb inh 27*, DUSP3 inh 22, Mtb hypoxia rep -9, GDH-TPI inh 0 and Mtb betalactam 2.
O=C1OC(CN2CCOCC2)CN1N=Cc1ccc([N+](=O)[O-])o1 (configuration not stated) was read as FBA Mtb inh -1, Mtb hypoxia rep -7, GDH-TPI inh 32* and Mtb betalactam 6.
